Drawing on ChEMBL document CHEMBL4513216, “Probing the Open Global Health Chemical Diversity Library for Multistage-Active Starting Points for Next-Generation Antimalarials” (ACS Infect Dis, 2020), this text covers INHIBITION for 54 molecules.

Out of some 69,000 compounds screened, about 8,600 (12%) showed an effect of 50% or more. The sample holds strong results, similar compounds and a random draw of the others, so the mix is not that of the screen.

For the assay, the system named is Plasmodium berghei. The assay is described as follows: Screen against P. berghei liver stage (PbLuc), transformed with Luciferase, at 10uM. It is filed as functional, HepG2. The following applies: tested at 10 uM.
On to `COc1ccc(CCN2CC(NCc3ncc[nH]3)CC2=O)cc1` (centres undefined), for which the INHIBITION was determined as -5.19%.
`Cc1ccsc1CN(CCCN(C)C)Cc1ccccn1`: the INHIBITION was found to be 2.6%.
The result for `Cn1cc(C(=O)Nc2ccc(CC(=O)NC3CC3)cc2)nn1` reads 11.3%.
As for `NCC(=O)N1CCCC1c1nccnc1Nc1ncccn1` (centres undefined), the INHIBITION was found to be 59%.
For `CC(Cn1cccn1)NC(=O)c1cc(C2CC2)nc2c1cnn2C` (centres undefined), the INHIBITION came out at -6.18%.
Consider `CNC(=O)c1cc2c(nc1NCC1CC1)CCN(c1ccncn1)CC2`, for which the INHIBITION stood at 32.4%.
Turning to `Cc1ncccc1C(=O)NC1(c2cccc(F)c2)CCOCC1`, the INHIBITION stood at 76.2%.
For `Cc1nccn1CCC(=O)N1CCCN(c2ccccc2)CC1`, the INHIBITION was found to be 28.7%.
The result for `Cc1cnn(CC2CCCCN2Cc2nc(N)c3ccccc3n2)c1` (centres undefined) reads 58.2%; that for `CC(C)CC(CO)NC(=O)NCc1csc(N(C)C)n1` (centres undefined), -5.1%; that for `Cc1ccc(C(=O)NCCCN(C(C)C)S(C)(=O)=O)c(=O)[nH]1`, -8.97%.
Consider `COc1ccc(C)cc1CN1CCCC1Cn1nc(C)nc1C` (centres undefined), for which the INHIBITION was found to be 25.3%.
For `COc1ccccc1CN1C(=O)O[C@@H]2CN(c3nc(C)cnc3C)C[C@@H]21`, the INHIBITION is given as 20.9%.
As to `Cc1ccc(-c2nc(CN3CCC(N4CCNC4=O)CC3)co2)cc1`, the INHIBITION is 26.5%.
Regarding `CC(=O)c1cnc(N(C)Cc2cc(C)cc(C)n2)nc1C`, the INHIBITION came out at 28.5%.
Turning to `CN(CCNC(=O)c1ccnc(-n2ccnc2)c1)C1CC1`, the INHIBITION was -3.83%.
Turning to `CCOCCC(=O)N1CCCC(CO)(CC2CC2)C1` (centres undefined), the INHIBITION is reported as 33%.
`O=C(c1ccncc1)N1CCc2ncnc(C3CCOC3)c2CC1` (centres undefined): the INHIBITION stood at 49.7%.
Regarding `CCNC(=O)C1(Cc2ccc(-c3ccccc3)cc2)CCCNC1` (centres undefined), the INHIBITION was -0.232%.
As to `COc1c(CNCc2ccc(CS(C)(=O)=O)cc2)c(C)nn1C`, the INHIBITION worked out at 43.2%.
For `Cc1cccc(CN2CCOC3(COCCN(CCN(C)C)C3)C2)n1` (centres undefined), the INHIBITION worked out at 48.4%.
With `O=C1CC(c2ccsc2)c2c(n(C3CCOCC3)[nH]c2=O)N1` (centres undefined), the INHIBITION came out at 19%.
For the molecule `COCc1ncn2c1CN(S(=O)(=O)c1ccc(C)cc1)CC2`, the INHIBITION stood at 80.3%.
`COCCOc1cccc(CNCC2CN(C)CCO2)c1` (centres undefined): the INHIBITION was found to be 7.12%.
In the case of `COC(=O)c1cc(C(=O)N2CCN(C)CC2)n(-c2ccccc2)n1` it was 30.2%; in that of `CCOc1cccc(CNC(C)c2ccc(-n3ccnc3)cc2)c1O` (centres undefined), 47.1%; in that of `CC(O)(CN1CCC(O)CC1)c1cccc(C(F)(F)F)c1` (centres undefined), -37.7%.
With `Cn1ccc(CNC(=O)Nc2ccc(S(=O)(=O)C(F)F)cc2)c1`, the INHIBITION was 30.4%.
In the case of `O=C(c1cccnc1)N1CCOC(c2ccc(-c3cncnc3)cn2)C1` (centres undefined), the INHIBITION was found to be 31.6%.
The result for `N#CC1COCCN1C(=O)c1ccc2[nH]cnc2c1` (centres undefined) reads -13.9%.
In the case of `Cc1csc(N2CCN(CC(=O)NCc3ccccn3)CC2C)n1` (centres undefined) it was -19.605%; in that of `Cc1ccc(O)c(C(=O)N2CCC3(CCCNC3)C2)c1` (centres undefined), 42.1%.
As for `CCN1CCC2(CCC(=O)N2Cc2cccc(C)n2)CC1`, the INHIBITION stood at -6.77%.
`CC(C)N1CCOCC2(CCCN(C(=O)CCc3cccnc3)C2)C1` (centres undefined): the INHIBITION is given as 35.4%.
As to `CSc1ccc(CNC(=O)Cc2c(C)n[nH]c2C)cc1`, the INHIBITION worked out at 21.8%.
Take `Cc1noc(-c2ccc(N3CCC(C(=O)N4CCCC4)CC3)nc2)n1`: the INHIBITION is 76.7%.
Take `Cn1ccnc1CNC(=O)c1cnc(C2CCNCC2)cn1`: the INHIBITION is 33%.
In the case of `O=C(N[C@H]1CN(c2nc(CO)cs2)C[C@@H]1C1CC1)C1CCCCC1` it was 50.4%; in that of `Cc1nc(C2(O)CCCNCC2)sc1CCOc1ccccc1F` (centres undefined), 0.301%; in that of `CC(C)c1cc(C(=O)NCCCN(C)C)nc(N2CCCC2)n1`, 52.4%.
As to `CC(C)Oc1ccc(CC2=N[C@](C)(CO)CO2)cc1`, the INHIBITION is 16%.
As for `N#CCSCCCN1CCCN(C(=O)c2ccccc2)CC1`, the INHIBITION is given as 50.1%.
`O=S(=O)(CCCN1CCc2c(ncn2C2CC2)C1)c1ccccc1`: the INHIBITION is on record as -27.5%.
On to `O=C1CCSCC(C(=O)N2CCCC2)N1` (centres undefined), for which the INHIBITION is 38.5%.
In the case of `CN(Cc1cccs1)C(=O)CN1CCOC(Cn2cncn2)C1` (centres undefined) it was 62.6%; in that of `CCN(C)C(=O)NCC1(CN2CCOCC2)CCCCC1`, 5.76%.
As to `CCN1C(=O)C(c2ccccc2)CC12CCN(CCO)CC2` (centres undefined), the INHIBITION worked out at 19.8%.
Consider `O=C(CSCc1ccccn1)N(Cc1ccsc1)C1CC1`, for which the INHIBITION is 36.2%.
`Cc1cc(CNS(=O)(=O)CCCC#N)ccc1N(C)C`: the INHIBITION is on record as 33.1%.
With `Cc1ccccc1OCCCC(=O)NCc1ccnc(O)c1`, the INHIBITION was 9.6%.
In the case of `Fc1ccccc1CN1C[C@@H](OCc2ccncc2)[C@H]2OCCC[C@H]21` it was 23.5%.
For `Cc1nc(CN2CCC(C(=O)O)(n3ccc(C(C)C)n3)CC2)co1`, the INHIBITION turned out to be -35.2%.
As to `Cc1nccc(C(=O)N2CCOC(c3nc(C(C)C)n[nH]3)C2)n1` (centres undefined), the INHIBITION stood at -65.3%.
Take `Cc1cnn(CC2CCCCN2CC(=O)NCc2ccccn2)c1` (centres undefined): the INHIBITION is reported as -4.74%.
